High-throughput results: PubChem, several laboratories
PERK inhibitor: human PERK inhibition, primary cell-based screen; Q9NZJ5; CHO PERK-DD fusion, SEAP luminescence translation reporter; inhibition, % at 5.6 µM; actives 0.17% (n = 220,000); AID 1416;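 active = inhibition above the mean inhibition of all tested compounds plus 3 SD, set separately per screening campaign, cut at about 2.9% in these data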;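 note: PERK kinase domain activated by AP20187 dimerizer at 100 nM; 0% = DMSO with dimerizer and 100% = rapamycin at 8.4 µM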
Target sequence (Q9NZJ5 whole entry, looked up, the tested form may be a part): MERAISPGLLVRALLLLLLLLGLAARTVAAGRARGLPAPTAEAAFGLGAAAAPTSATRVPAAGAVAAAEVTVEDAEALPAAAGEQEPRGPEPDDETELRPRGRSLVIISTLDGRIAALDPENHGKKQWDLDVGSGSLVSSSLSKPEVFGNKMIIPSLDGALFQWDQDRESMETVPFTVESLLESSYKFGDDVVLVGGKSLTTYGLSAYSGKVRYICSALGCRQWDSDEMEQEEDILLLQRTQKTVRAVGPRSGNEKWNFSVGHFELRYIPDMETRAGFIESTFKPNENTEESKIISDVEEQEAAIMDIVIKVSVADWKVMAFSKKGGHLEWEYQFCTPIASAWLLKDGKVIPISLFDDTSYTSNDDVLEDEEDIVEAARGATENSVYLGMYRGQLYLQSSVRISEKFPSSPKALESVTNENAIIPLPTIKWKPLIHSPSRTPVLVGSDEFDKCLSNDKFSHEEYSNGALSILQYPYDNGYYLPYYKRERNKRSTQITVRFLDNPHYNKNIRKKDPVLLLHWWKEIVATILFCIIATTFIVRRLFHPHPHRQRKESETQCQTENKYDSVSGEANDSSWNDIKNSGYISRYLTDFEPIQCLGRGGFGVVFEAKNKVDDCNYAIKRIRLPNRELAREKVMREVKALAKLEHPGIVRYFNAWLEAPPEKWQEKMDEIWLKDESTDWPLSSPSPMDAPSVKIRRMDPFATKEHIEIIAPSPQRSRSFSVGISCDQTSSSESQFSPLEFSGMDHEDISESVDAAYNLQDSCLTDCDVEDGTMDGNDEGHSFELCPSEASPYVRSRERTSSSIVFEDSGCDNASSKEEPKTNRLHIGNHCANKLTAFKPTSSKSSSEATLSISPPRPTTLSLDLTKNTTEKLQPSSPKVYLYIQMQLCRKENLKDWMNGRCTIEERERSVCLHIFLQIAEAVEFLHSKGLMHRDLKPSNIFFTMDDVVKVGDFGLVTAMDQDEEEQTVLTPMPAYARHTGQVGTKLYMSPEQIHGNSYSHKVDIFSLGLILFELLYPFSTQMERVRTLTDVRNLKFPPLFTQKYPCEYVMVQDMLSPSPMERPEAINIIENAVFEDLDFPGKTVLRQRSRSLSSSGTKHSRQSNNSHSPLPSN
eIF4E-4G inh: inhibitors of eIF4E and eIF4G interaction in translation initiation; actives 0.37% (n = 220,000); P63073+Q04637; TR-FRET eIF4E-eIF4GI(517-606) binding, 2 h; inhibition, % at 21.7 µM;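 active = inhibition above about 30%, limit read from the data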;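 note: 0% = full FRET control wells and 100% = background wells lacking eIF4GI fragment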
eIF4H FP inh: inhibitors of RNA binding by human eIF4H; Q15056; eIF4H fluorescence polarization binding assay; inhibition, % at 35 µM; actives 0.94% (n = 290,000); AID 2012;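 note: calls also rest on retests at 20 µM and on dose response follow-up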
PABP FP inh: blocks human PABP binding to poly(A) RNA; P11940; fluorescence polarization; calls only at 35 µM; actives 1% (n = 290,000);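 note: calls also rest on retests at 20 µM and on dose response follow-up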
PABP1 MLLE inh: blocks PAM2 peptide binding to the PABP1 MLLE domain; P11940; actives 0.36% (n = 360,000); GST-MLLE / FITC-PAM2 fluorescence polarization; inhibition, % at 20 µM; AID 588489; in the data active = inhibition above about 35%, passing the limit was not always enough;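 note: plate controls were DMSO wells with GST-MLLE for no effect and wells lacking GST-MLLE protein for full effect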
* = called active by the depositor; i = inactive; ? = inconclusive; / = no result shown; + = active, no number. Most compounds without a hit are left out; they make up all but 1.6% or so of the library. Unless noted, the rule behind the calls is not given here.

SMILES	PERK inhibitor	eIF4E-4G inh	eIF4H FP inh	PABP FP inh	PABP1 MLLE inh
Oc1ccccc1/C=C/c1noc(-c2ccccc2O)n1	0.7	6.1	3.1	+	12.1
Cc1cccc(N(CC(N)=O)C2SC(=O)N(c3ccccc3)C2=O)c1 (centres undefined)	0.3	-17.0	5.1	i	40.9*
CCOC(=O)[C@H]1[C@H]2COc3ccc(Br)cc3[C@H]2N2C(=O)CN(Cc3ccc(C)cc3)C(=O)[C@@]12C	/	/	/	/	46.8*
CC1=CC(C)(C)N(S(=O)(=O)c2ccc(C)cc2)c2ccc(C)cc21	0.4	0.2	1.6	i	5.3
O=C(Nc1ccc(N2CCOCC2)nc1)c1ccc(F)cc1	0.9	8.0	40.3*	i	3.1
CCCCCC(O)C=CC1C(O)CC(O)C1CC=CCCCC(=O)O (centres undefined)	/	/	/	/	-3.1
CN(C)S(=O)(=O)c1ccc(Cl)c(C(=O)NNC(=O)Cn2ccc(C(F)(F)F)n2)c1	/	/	/	/	1.3
CC(C)CC(NC(=O)C(COCc1ccccc1)NC(=O)OC(C)(C)C)C(=O)NN (centres undefined)	0.1	6.8	+	i	11.1
COc1cc(/C=N/n2cc(-c3ccccc3)[nH]c2=S)cc(OC)c1O	0.0	-0.9	-14.4	i	22.1
O=[N+]([O-])c1ccccc1S(=O)(=O)NCCSc1ccccc1	/	/	8.4	i	-12.8
CCCC(=Nc1ccccc1)C1=C(O)C(C(=O)OC)C(C)(C)CC1=O (centres undefined)	0.1	-0.8	-8.5	i	-3.0
CN(C)c1nc(=S)nc(NCc2ccccc2)[nH]1	0.8	-3.3	-2.3	i	33.1
O=C(NC(=S)Nc1cccc2cccnc12)c1cccs1	1.2	-1.1	3.6	i	48.2*
C/C(=N/Nc1ncc(Br)cn1)c1ccc(Br)cc1	/	/	4.3	i	-7.2
O=C(NCc1ccco1)c1sc(=S)n2c1[nH]c(=O)c1ccccc12	0.7	4.4	5.0	i	44.6*
O=C(CSc1nccc(=O)[nH]1)Nc1ccc2c(c1)OCCO2	0.6	0.8	-6.5	i	36.5
CC(C)c1ccc(C2NC(=S)NC3=C2C(=O)CCC3)cc1 (centres undefined)	0.7	7.9	+	i	-125.6
CCc1nc2c(OCCc3cccc(OC)c3)cccn2c1N(C)C(=O)c1cccs1	/	/	/	/	-2.9
CCc1cc2c(=O)nc3n(c2s1)Cc1ccccc1/C3=C(/O)c1ccccc1Cl	-0.6	-5.1	98.3	i	16.6
CCCSCC(=O)Nc1ncc2c(n1)-c1ccccc1CC2	0.7	4.0	57.6*	+	7.2
CC(C)CC[n+]1ccccc1/C=C/c1ccc(N(C)C)cc1	/	/	?	+	-164.6
Cc1ccc(S(=O)(=O)C(C#N)c2nc3ccccc3nc2N2CCN(C)CC2)cc1 (centres undefined)	0.5	2.5	?	i	12.0
O=S(=O)([N-]c1nc2ccccc2nc1-[n+]1ccccc1)c1ccc(Cl)cc1	-0.9	2.1	-0.1	i	5.8
CCCc1cc(-n2ccnc2)n2c(nc3ccccc32)c1C#N	0.1	0.9	124.6*	i	-48.1
COC(=O)CCC(=O)Nc1c(C)n(C)n(-c2ccccc2)c1=O	-0.4	-0.8	1.1	i	-9.2
SMILES	PERK inhibitor	eIF4E-4G inh	eIF4H FP inh	PABP FP inh	PABP1 MLLE inh
CCN(CC)S(=O)(=O)c1ccc(OC)c(NC(=O)Cc2cccs2)c1	-1.4	34.0*	62.1	i	1.1
CC(C)c1ccc(-n2cnn(-c3ncccc3[N+](=O)[O-])c2=O)cc1	0.9	-2.5	1.7	i	-2.8
C/C(=N/NC(=O)CNc1ccc(C)cc1)c1ccc(Cl)cc1	0.4	3.6	-11.7	i	-2.0
CC(C)c1ccc(/C=N/NC(=O)c2ccccn2)cc1	0.9	55.1*	4.8	i	-3.7
O=C(CNC(=O)C12CC3CC(CC(C3)C1)C2)NC1=NCCS1	1.4	-10.3	-5.3	i	44.8*
O=C(Cn1cnc2c(nnn2-c2ccccc2)c1=O)N1CCOCC1	-0.7	-3.3	+	+	-4.9
O=c1cc(-c2ccc(O)cc2)oc2c(-c3c(O)cc(O)c4c(=O)cc(-c5ccc(O)cc5)oc34)c(O)cc(O)c12	/	/	/	/	-6.7
Cc1ccc([N+](=O)[O-])cc1NC(=S)NC(=O)c1c(Cl)cnn1C	/	/	0.5	i	31.0
COc1cccc(CC2(CO)CCCN(Cc3sc(N4CCCC4)nc3Cl)C2)c1 (centres undefined)	1.7	-4.9	55.9*	+	28.1
CCOC(=O)CC(=O)CSc1nc(N)c(C#N)c(-c2ccc(F)cc2)c1C#N	-0.4	-2.6	62.3*	+	-3.2
COc1cccc(Oc2ccc(N)cn2)c1	0.2	3.1	?	?	-14.5
CCCC(=O)NC(=S)Nc1cccc(Cl)c1N1CCCC1	-0.3	-3.7	0.7	i	44.8*
COc1cc(NC(=O)c2ccccc2)c(OC)cc1NC(=O)Cc1cccs1	0.1	38.9*	57.5*	i	-20.0
NC(=O)c1cnn(C2CCS(=O)(=O)C2)c1 (centres undefined)	1.5	-4.8	10.2	i	-5.0
Cc1ccc(S(=O)(=O)CCC(=O)OCC(=O)Nc2cc(S(=O)(=O)N3CCOCC3)ccc2C)cc1	/	/	/	/	-12.4
O=C(CN1CCN(Cc2ccccc2)CC1)N/N=C\C=C/c1ccco1	0.5	-0.8	?	+	-8.8
O=c1nc(Nc2cccc(Cl)c2)oc2cc(Cl)oc(=O)c12	0.4	-0.1	58.0	+	-17.4
N/C(Cc1nc2ccccc2s1)=N\O	0.7	5.1	12.3	i	-34.2
Cc1nc(N2CCOCC2)nc2c1CCC2	-0.2	0.4	18.0	i	-9.7
CC(C)C(=O)NNC(=O)c1csc(-c2cccs2)n1	1.3	1.3	3.7	i	13.2
CC(NC=C1C(=O)OC(C)(C)OC1=O)C(=O)O (centres undefined)	3.3*	3.6	-2.3	i	4.8
COc1ccc(CCNC(=O)CSc2nnc(-c3ccco3)c(-c3ccco3)n2)cc1OC	/	/	84.1*	+	/
O=c1c2c(-c3ccco3)csc2nc(SCc2cn3cccnc3n2)n1-c1ccccc1	-0.6	-5.9	88.9*	+	-6.7
CCOc1ccc(N=Cc2c(O)cc(C)oc2=O)cc1	0.9	0.8	-7.1	i	10.2
COc1cc2c(NCCCCCO)ncnc2c(OC)c1OC	/	/	/	/	-7.8
CCC(C)(C)n1nnnc1C(c1cc2ccc(OC)cc2[nH]c1=O)N1CCc2ccccc2C1 (centres undefined)	-0.2	4.0	-0.2	i	71.5*
CCOC(=O)c1c(NC(=O)c2ccccc2Cl)sc2c1CCc1ccccc1-2	-0.8	-0.8	1.1	i	23.5
Cc1ccccc1NC(=O)c1nc2nccc(C)n2n1	-0.2	-4.6	+	i	9.4
Cc1ccc(-c2nc3ncccn3c2Nc2ccc3c(c2)OCCO3)o1	-0.8	5.8	-0.9	i	16.5
